Values joined by “and” are separate entries in the source; they are usually repeats but may differ in a detail not shown here. Identical values can stand only once. Results filed as inconclusive are left out. Some compounds were tested as several samples or in several runs, with calls that do not always agree. Active and inactive are the calls of the source. The calls were made as follows, unless noted: active = hit-call score of the fitted dose curve at least 0.9, where 1 is the maximum; inactive = score below 0.9.
Legend:
[1] = BSK_3C_Proliferation: Cell Proliferation Assessment in the BioMAP Diversity Plus: 3C Assay (AID 2283006); details: primary human endothelial cells (HUVEC);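 as to AC50: potency may reflect either rise or fall in cell number versus DMSO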
Method in brief: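 Proliferation as total protein: sulforhodamine B (0.1%) stain of TCA-fixed subconfluent human umbilical vein endothelial cells, absorbance 560 nm, 48 h after dosing. Activity fitted in both directions against DMSO baseline.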

[2] = CCTE_Shafer_MEA_acute_spike_number: CCTE's Neural Acute Assay for Total Number of Spikes, Shafer Lab (AID 2284008);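 as to AC50: curve fitted for decrease in spike count so AC50 reflects inhibitors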
Method in brief: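 Cortical neurons from rat, matured to DIV 13 or 15 on microelectrode arrays, are recorded at 37 C before and during 40-min exposure to 0.03-40 uM compound. Wells need >/= 10 active electrodes.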

[3] = CCTE_Shafer_MEA_acute_firing_rate_mean: CCTE's Neural Acute Assay for Mean Firing Rate, Shafer Lab (AID 2284009);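 also: analyzed for loss of signal so actives lower firing rate relative to DMSO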
Method in brief: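 Primary rat cortical neurons on 16-electrode MEA wells were exposed on DIV 13 or 15 to compound (0.03-40 uM). Spike counts per recording time, averaged over electrodes, were compared between 40-min baseline and 40-min post-exposure recordings as percent change.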

[4] = CCTE_Shafer_MEA_acute_burst_duration_mean: CCTE's Neural Acute Assay for Mean Burst Duration, Shafer Lab (AID 2284014);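 also: hits are decreases in mean burst duration relative to DMSO controls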
Method in brief: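 Mean burst duration was compared between a 40 min baseline and a 40 min recording in the presence of compound (0.03-40 uM, 37 C), giving percent change per well. Cultures were rat cortical neurons at DIV 13 or 15; wells needed ≥10 active electrodes.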

[5] = CCTE_Shafer_MEA_acute_per_burst_spike_number_mean: CCTE's Neural Acute Assay for Average Number of Spikes Per Burst, Shafer Lab (AID 2284015);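 also: hits are decreases in mean spikes per burst versus baseline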
Method in brief: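 Percent change in mean spikes per single-electrode burst is compared between a 40 min baseline and a 40 min recording with compound (0.03-40 uM). Cultures were rat cortical neurons on MEA plates at DIV 13 or 15, recorded at 37 C, with DMSO as the negative control.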

[6] = CCTE_Shafer_MEA_acute_burst_percentage_mean: CCTE's Neural Acute Assay for Percentage of Spikes in a Burst, Shafer Lab (AID 2284017);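 as to AC50: curve fitted for loss of signal so potency reflects decreased burst percentage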
Method in brief: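 Well-level mean burst percentage from a 40-min recording after compound (0.03-40 uM) expressed as percent change from a 40-min baseline at 37C. Cultures: primary rat cortical neurons on MEA, dosed on DIV 13 or 15; fitted downward relative to DMSO.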

[7] = CCTE_Shafer_MEA_acute_burst_percentage_std: CCTE's Neural Acute Assay for Standard Deviation of Burst Percentage, Shafer Lab (AID 2284018);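 also: fitted in the negative direction so actives lower burst percentage SD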
Method in brief: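 Value is percent change from baseline in the across-electrode SD of spikes-in-bursts percentage, wells with >/= 10 active electrodes. Acute 40-min exposure to 0.03-40 uM on DIV 13 or 15 rat cortical cultures, recorded at 37 C after 40-min baseline.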

[8] = CCTE_Shafer_MEA_acute_per_network_burst_spike_number_mean: CCTE's Neural Acute Assay for Average Number of Spikes in a Network Burst, Shafer Lab (AID 2284019);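 as to AC50: curve fitted for loss of signal so actives reduce spikes per network burst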
Method in brief: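 Percent change from baseline in mean spikes per network burst, spikes detected at 8x rms noise. Each compound at 0.03-40 uM in at least three wells of rat cortical cultures, recorded 40 min before and 40 min during exposure.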

[9] = CCTE_Shafer_MEA_acute_per_network_burst_spike_number_std: CCTE's Neural Acute Assay for Standard Deviation of Number of Spikes in a Network Burst, Shafer Lab (AID 2284020);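 also: fitted for decrease in spike-number SD versus DMSO so actives lower it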
Method in brief: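 Endpoint: percent change from 40 min baseline in standard deviation of spikes per network burst, after 40 min compound exposure (0.03-40 uM, 37 C). Cortical rat neurons on MEA at DIV 13 or 15; spikes detected at 8x rms noise, 300-5000 Hz band-pass.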

[10] = CCTE_Shafer_MEA_acute_per_network_burst_electrodes_number_mean: CCTE's Neural Acute Assay for Mean Number of Electrodes in a Network Burst, Shafer Lab (AID 2284021);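 also: curves fitted for decreases only so hits reduce electrodes per burst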
Method in brief: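 Cultures of rat cortex neurons were exposed on DIV 13 or 15 to compounds at 0.03-40 uM in at least three wells each. Activity over 40 min before and 40 min after exposure at 37 C gave the percent change in electrodes per network burst.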

[11] = CCTE_Shafer_MEA_acute_network_burst_percentage: CCTE's Neural Acute Assay for Percentage of Network Bursts, Shafer Lab (AID 2284022);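 also: curves fitted for loss so actives lower network burst percentage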
Method in brief: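 Cortical neurons from rat were grown over microelectrode arrays and used on day 13 or 15 in vitro. Wells with at least 10 active electrodes received test chemical at 0.03-40 uM. Activity during 40 min of exposure was compared with the preceding 40-min baseline.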

[12] = CCTE_Shafer_MEA_acute_synchrony_index: CCTE's Neural Acute Assay for Synchrony, Shafer Lab (AID 2284027);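 also: network synchrony index of spontaneous spiking in primary rat cortical neurons on MEAs; fitted for loss of signal so actives lower synchrony relative to DMSO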
Method in brief: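 The synchrony index is taken as percent change per well between a 40 min baseline and a 40 min recording with compound (0.03–40 uM), at 37C. Rat cortical cultures on multiwell MEAs at DIV 13 or 15, spike threshold 8× rms noise.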

[13] = read-out: Interferon-inducible T-cell alpha chemoattractant (ITAC), CXCL11 (gene 6373); assay: BSK_hDFCGF_ITAC: BioMAP Diversity Plus: hDFCGF Assay for Interferon-inducible T-cell alpha chemoattractant (ITAC) Biomarker Activity (AID 2284251); details: primary human foreskin fibroblasts
Method in brief: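 I-TAC levels were read by ELISA on human dermal foreskin fibroblast primary cultures 24 h after dosing, analysed against DMSO in the positive direction. Cytotoxicity was assessed alongside by sulforhodamine B total-protein staining.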

[14] = read-out: Intercellular Adhesion Molecule 1 (ICAM1), ICAM1 (gene 3383); assay: BSK_BE3C_ICAM1: BioMAP Diversity Plus: BE3C Assay for Intercellular Adhesion Molecule 1 (ICAM1) Biomarker Activity (AID 2284278); details: primary human bronchial epithelial cells
Method in brief: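 ICAM-1 quantified by ELISA and fitted against DMSO baseline, 24 h post-dosing in BE3C cultures of primary human lung bronchial epithelial cells. Cytotoxicity checked in parallel cultures by total protein SRB staining.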

KRT18 (gene 3875) = assay: BSK_BE3C_Keratin818: BioMAP Diversity Plus: BE3C Assay for Keratin 818 Biomarker Activity (AID 2284282); details: primary human bronchial epithelial cells
Method in brief: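 ELISA readout of Keratin 8/18 in human primary bronchial epithelial cultures after 24 h chemical exposure, DMSO baseline. Parallel SRB staining (0.1%, TCA-fixed, 560 nm) served as cytotoxicity check.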

[15] = read-out: TIMP metallopeptidase inhibitor 2 (TIMP2), TIMP2 (gene 7077); assay: BSK_hDFCGF_TIMP2: BioMAP Diversity Plus: hDFCGF Assay for TIMP metallopeptidase inhibitor 2 (TIMP2) Biomarker Activity (AID 2284289); details: primary human foreskin fibroblasts
Method in brief: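 Primary human foreskin fibroblasts in the hDFCGF system, dosed for 24 h; TIMP-2 level measured by ELISA, fitted in the positive direction against DMSO; cytotoxicity checked in parallel by sulforhodamine B total protein staining.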

[16] = read-out: Thrombomodulin, THBD (gene 7056); assay: BSK_LPS_Thrombomodulin: BioMAP Diversity Plus: LPS Assay for Thrombomodulin Biomarker Activity (AID 2284296); details: primary human HUVEC with PBMC
Method in brief: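 Thrombomodulin on the surface of LPS-activated endothelial/PBMC co-cultures was quantified by ELISA at 24 hours post-dosing, with DMSO as baseline. Parallel SRB total-protein staining flagged overt cytotoxicity.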

[17] = target: bovine Estrogen Receptor (ER), ESR1 (gene 407238) (UniProt P49884); assay: NVS_NR_bER: NovaScreen (NVS) Nuclear Receptor Binding Assay for bovine Estrogen Receptor (ER) (AID 2283345; active = hit-call score of the fitted dose curve at least 0.9, where 1 is the maximum;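 also: actives lower the bound radioligand count which means they displace the ER ligand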)
Chain of bovine Estrogen Receptor (ER), ESR1 (gene 407238) (P49884 whole entry, looked up): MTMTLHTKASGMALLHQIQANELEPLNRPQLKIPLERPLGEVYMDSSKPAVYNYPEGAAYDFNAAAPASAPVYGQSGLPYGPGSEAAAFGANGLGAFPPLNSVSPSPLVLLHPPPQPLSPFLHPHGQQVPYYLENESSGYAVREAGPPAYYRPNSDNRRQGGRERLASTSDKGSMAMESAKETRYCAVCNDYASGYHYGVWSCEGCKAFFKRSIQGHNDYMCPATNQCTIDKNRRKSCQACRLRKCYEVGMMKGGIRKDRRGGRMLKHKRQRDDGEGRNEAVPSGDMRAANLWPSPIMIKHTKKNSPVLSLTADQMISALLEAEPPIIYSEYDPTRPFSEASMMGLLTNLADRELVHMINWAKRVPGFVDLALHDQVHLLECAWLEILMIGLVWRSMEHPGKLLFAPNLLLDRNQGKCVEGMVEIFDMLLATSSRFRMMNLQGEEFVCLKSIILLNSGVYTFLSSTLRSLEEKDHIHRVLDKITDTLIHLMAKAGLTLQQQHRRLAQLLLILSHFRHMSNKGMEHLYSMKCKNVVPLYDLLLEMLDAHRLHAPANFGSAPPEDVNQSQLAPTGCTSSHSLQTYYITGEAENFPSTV
Method in brief: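 Displacement of a radioligand from estrogen receptor in bovine uterine membrane preparations; scintillation signal taken at 18 hours, DMSO as baseline. Single-concentration duplicates (25 uM) preceded concentration-response follow-up of actives.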

[18] = target: Estrogen receptor (Homo sapiens) (UniProt P03372); assay: NVS_NR_hER: NovaScreen (NVS) Nuclear Receptor Binding Assay for human Estrogen Receptor (ER) (AID 2283348; active = hit-call score of the fitted dose curve at least 0.9, where 1 is the maximum)
Chain of Estrogen receptor (Homo sapiens) (P03372 whole entry, looked up): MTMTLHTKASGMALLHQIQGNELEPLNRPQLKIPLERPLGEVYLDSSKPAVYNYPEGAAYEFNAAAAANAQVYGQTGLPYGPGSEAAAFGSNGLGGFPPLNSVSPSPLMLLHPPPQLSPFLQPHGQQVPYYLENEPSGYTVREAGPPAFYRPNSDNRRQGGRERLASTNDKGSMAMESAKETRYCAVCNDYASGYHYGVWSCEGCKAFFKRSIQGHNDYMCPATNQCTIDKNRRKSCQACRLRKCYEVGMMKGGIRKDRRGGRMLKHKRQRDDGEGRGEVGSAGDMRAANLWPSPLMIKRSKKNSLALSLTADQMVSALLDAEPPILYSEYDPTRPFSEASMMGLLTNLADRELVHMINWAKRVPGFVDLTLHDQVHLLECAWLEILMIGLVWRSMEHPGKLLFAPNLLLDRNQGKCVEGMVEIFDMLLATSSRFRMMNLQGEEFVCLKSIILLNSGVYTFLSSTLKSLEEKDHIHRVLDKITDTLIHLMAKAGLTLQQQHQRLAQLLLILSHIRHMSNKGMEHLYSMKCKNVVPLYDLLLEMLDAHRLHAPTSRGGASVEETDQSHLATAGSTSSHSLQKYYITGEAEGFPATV
Method in brief: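 Cell-free MCF7-derived ER preparation, specific radioligand displaced by test compound, read by scintillation counting 18 h post-dosing. Duplicate single-point 25 uM screen, then concentration-response confirmation; DMSO baseline.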

[19] = target: human Vitamin D Receptor (VDR), VDR (gene 7421) (UniProt P11473); assay: ATG_VDR_TRANS: Attagene TRANS-FACTORIAL HepG2 Assay for human Vitamin D Receptor (VDR) (AID 2283022; active = hit-call score of the fitted dose curve at least 0.9, where 1 is the maximum)
Chain of human Vitamin D Receptor (VDR), VDR (gene 7421) (P11473 whole entry, looked up, the tested form may be a part): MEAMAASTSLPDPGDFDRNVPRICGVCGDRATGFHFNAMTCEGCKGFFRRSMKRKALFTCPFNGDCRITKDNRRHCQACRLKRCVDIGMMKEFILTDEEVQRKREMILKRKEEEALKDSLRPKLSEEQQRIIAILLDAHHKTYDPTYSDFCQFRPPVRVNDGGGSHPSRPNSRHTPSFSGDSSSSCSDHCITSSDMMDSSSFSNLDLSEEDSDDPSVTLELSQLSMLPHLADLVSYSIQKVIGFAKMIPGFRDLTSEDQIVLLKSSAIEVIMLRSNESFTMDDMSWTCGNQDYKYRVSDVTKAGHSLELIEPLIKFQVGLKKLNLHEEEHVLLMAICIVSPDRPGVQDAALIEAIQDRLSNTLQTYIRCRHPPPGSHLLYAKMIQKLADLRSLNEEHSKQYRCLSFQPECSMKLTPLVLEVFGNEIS
Method in brief: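 Fluorescence of labelled reporter cDNA fragments, resolved by capillary electrophoresis, gives mRNA induction after 24 h treatment of HepG2 cells carrying transfected Gal4-fusion reporter units. Activity is fitted in the positive direction with DMSO as baseline.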

Measured: AC50

COc1ccccc1Oc1c(NS(=O)(=O)c2ccc(C(C)(C)C)cc2)nc(-c2ncccn2)nc1OCCO
active: [1] 28.2 µM and 13.9 µM
not listed: [17] | [18] | [19]
inactive: all other assays above

OC(C(F)(F)F)(C(F)(F)F)C(O)(C(F)(F)F)C(F)(F)F
inactive: [14] | KRT18 (gene 3875) | [16]
active: [1] 22.1 µM and 21.6 µM | [13] 21.2 µM and 20.9 µM | [14] 44.7 µM | [15] 6.98 µM and 8.04 µM

CC(C)(C)C(=O)C(=O)O
inactive: [17] | [18]

O=[N+]([O-])c1cc(S(=O)(=O)Nc2ccccc2)ccc1Nc1ccccc1
active: [1] 30.6 µM and 30.9 µM | [2] 2980 nM | [3] 2980 nM | [6] 25100 nM | [7] 15000 nM | [8] 1260 nM | [9] 1220 nM | [12] 23800 nM | [13] 27.4 µM and 24 µM | [14] 29.2 µM and 37 µM | KRT18 (gene 3875) 32000 nM | [15] 29.8 µM and 30.3 µM | [16] 20 µM and 28.1 µM
inactive: [4] | [5] | [10] | [11] | KRT18 (gene 3875)

O=C(C1CCCCC1)N1CC(=O)N2CCc3ccccc3C2C1 (centres undefined)
inactive: [19]

COc1ccc(C(=O)c2ccccc2O)c(O)c1
inactive: [4] | [5] | [6] | [7] | [8] | [9] | [10] | [12] | [13] | [14] | KRT18 (gene 3875) | [15] | [16]
active: [1] 23.6 µM | [2] 21.5 nM | [3] 5.33 nM | [11] 3 nM | [13] 28.3 µM

CCCCCCCCCCCCSC#N
inactive: [17] | [18]

CC(=O)CC(=O)OC(C)(C)C
inactive: [17] | [18]

CC(=O)OC(C)(C)Cc1ccccc1
inactive: [19]

Nc1nc(N)c2nc(-c3ccccc3)c(N)nc2n1
inactive: [17] | [18]

CCCCC(CC)COC(=O)C=Cc1ccc(OC)cc1 (centres undefined)
inactive: [13] | [14] | KRT18 (gene 3875)
active: [1] 32.7 µM and 27.1 µM | [15] 3.97 µM and 6.38 µM | [16] 10.6 µM and 20 µM

Cc1c(C(N)=O)cc([N+](=O)[O-])cc1[N+](=O)[O-]
active: [2] 3 nM | [3] 3.2 nM | [16] 149 nM
inactive: [1] | [4] | [5] | [6] | [7] | [8] | [9] | [10] | [11] | [12] | [13] | [14] | KRT18 (gene 3875) | [15] | [16]

C1CN(CCOCCN2CCOCC2)CCO1
not listed: [17] | [18] | [19]
inactive: all other assays above

CCCCC(CC)COC(=O)CS (centres undefined)
inactive: [19]

O=[N+]([O-])c1cc[n+]([O-])cc1
inactive: [17] | [18]

CCCCCCCCCCCCCCCCCC[N+](C)(C)C
active: [1] 1.36 µM
inactive: [19]

CC1(O)CSC(C)(O)CS1 (centres undefined)
inactive: [17] | [18]

CC(C)C1OCCN1CCOC(=O)NCCCCCCNC(=O)OCCN1CCOC1C(C)C (centres undefined)
active: [2] 16.3 nM | [3] 16.3 nM
not listed: [17] | [18] | [19]
inactive: all other assays above

CCCCCCCCCCCCN(CCO)CCO
inactive: [17]

CCOc1nc2cccc(C(=O)OC(C)OC(=O)OC3CCCCC3)c2n1Cc1ccc(-c2ccccc2-c2nn[nH]n2)cc1 (centres undefined)
inactive: [18]

CCN(Cc1cccc(S(=O)(=O)O)c1)c1ccccc1
inactive: [18]

Cc1oc(C)c(C(=O)Nc2ccccc2)c1C
inactive: [18]
